Screening results deposited in PubChem BioAssay by The Scripps Research Institute Molecular Screening Center.
Shown are actives, neighbours in structure and some others; about 3.4% of the full set was active somewhere.
TEAD-YAP inh: TEAD-YAP interaction inhibition. HEK-TIYL cells, TEAD-Gal4/YAP UAS-luciferase luminescence. hit rate 1.4% among 640,000. inhibition, % at 9.12 µM; in the data active means inhibition above about 32%;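 further: 0% = median of test compound wells and 100% = reference inhibitor wells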
MITF inh: human MITF inhibition, primary screen | O75030 | AlphaScreen MITF homodimerization, bead proximity signal | inhibition, % at 2.6 µM | hit rate 0.91% among 650,000 | AID 1259374; in the data active means inhibition above about 50%;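 further: 0% = vehicle wells with protein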
GPR151 ag: activates the human receptor GPR151. Q8TDV0. PathHunter beta-arrestin GPR151 cells, luminescence. activation, % at 11.2 µM. hit rate 1% among 650,000. AID 1508602; in the data active means activation above about 4.9%;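 further: 0% = median of compound wells and 100% = cells with positive control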
Target sequence (Q8TDV0 whole entry, looked up): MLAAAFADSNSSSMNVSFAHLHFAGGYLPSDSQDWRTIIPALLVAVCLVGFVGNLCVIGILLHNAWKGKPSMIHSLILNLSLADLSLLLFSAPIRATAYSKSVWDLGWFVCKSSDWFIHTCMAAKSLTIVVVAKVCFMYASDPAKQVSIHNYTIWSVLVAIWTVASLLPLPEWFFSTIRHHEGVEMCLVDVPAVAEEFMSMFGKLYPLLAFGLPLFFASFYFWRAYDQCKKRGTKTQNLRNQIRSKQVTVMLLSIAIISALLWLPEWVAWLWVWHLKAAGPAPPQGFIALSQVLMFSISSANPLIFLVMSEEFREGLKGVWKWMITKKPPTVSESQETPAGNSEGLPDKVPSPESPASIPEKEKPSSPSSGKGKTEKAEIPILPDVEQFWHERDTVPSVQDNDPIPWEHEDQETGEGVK
FBW7 act: human FBW7 E3 ligase activation, primary screen. Q969H0. AlphaScreen FBW7–phospho-cyclin E peptide binding, activator screen. normalized activity (activation), % at 26.1 µM. hit rate 0.13% among 650,000; in the data active means normalized activity above about 1.9%;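 further: purified mutant Fbw7 with reduced substrate affinity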
* = called active by the depositor.

SMILES	TEAD-YAP inh	MITF inh	GPR151 ag	FBW7 act
Cc1nc2cc(-c3ccccc3)nn2c(C)c1CCC(=O)NC1CCCC1	0	-13	0	0
O=C(CN(Cc1ccccc1)C(=O)c1ccno1)NCc1cccs1	-1	-8	2	0
C=CCN1C(=O)C2(/C(=C(\O)c3ccc(OC)cc3)C(=O)C(=O)N2CCOC)c2ccccc21 (stereo not drawn)	3	23	0	0
CN1CCN(Cc2cc(=O)oc3ccc4ccccc4c23)CC1	1	9	1	0
COc1cc(-c2nc3ccccn3c2NC(C)(C)C)ccc1O	-5	4	2	0
COc1ccc(C2CC(=O)C3=C(C2)NC(C)=C(C(=O)OC(C)C)C3c2cccc(Br)c2)cc1OC (stereo not drawn)	31	-3	2	0
CCc1cc(NCc2ccco2)n2nc3nc(C)cc(C)c3c2n1	12	-361	0	252*
COc1ccccc1C(=O)Nc1ccc(Nc2ccc(C)nn2)cc1	-7	-1	-1	0
Cc1ccc(NC(=O)COc2ccc(Cl)cc2Cl)nc1	70*	4	-3	1
C=CCn1c(SCc2ccc(C)cc2)nc2cc(C(=O)NCc3ccco3)ccc2c1=O	-1	19	-1	0
CC(C)n1cnc2c(NCc3cccnc3)nc(Nc3nccc4ccccc34)nc21	32*	6	0	0
O=C(Nc1cc(Cl)ccc1Cl)c1cc(Br)cc(Br)c1O	34*	-15	0	0
O=S(=O)(NCC1(c2cccs2)CC1)c1cccs1	-3	-3	2	0
CC(C)NS(=O)(=O)c1ccc(Cc2ccc(S(=O)(=O)NC(C)C)cc2)cc1	35*	5	1	0
C=CCn1c(SC)nc(O)c(CC)c1=O	1	9	-1	1.9*
COc1ccc(C2=NN(C(=O)CN3CCCCC3)C(c3nc4ccccc4[nH]3)C2)cc1 (stereo not drawn)	-9	12	-1	0
COc1ccc(C(=O)CN2Cc3ccccc3C2=N)cc1OC	-84	12	0	0
CC(=O)Oc1ccc(-c2nc3ccc(C)cc3s2)cc1	98*	1	-6	0
N#Cc1nc(Cl)c(Cl)c(Nc2cccc(F)c2)c1Cl	13	7	1	0
Oc1c(C(c2ccncc2)N2CCOCC2)ccc2cccnc12 (stereo not drawn)	71*	90*	1	0
Cc1ccnc(NC(c2ccc3c(c2)OCO3)c2ccc3cccnc3c2O)c1 (stereo not drawn)	82*	28	1	0
Cc1ccc2nc(-c3cccc(Br)c3)cn2c1	85*	30	-7	0
COc1ccc(Cl)cc1C(=O)NCc1ccc2c(c1)cc(C)n2C	44*	-1	1	0
O=C(CSc1ccc(-c2ccccn2)nn1)Nc1ccc(F)c(F)c1	-1	17	-2	-2
Cc1ncn(-c2ccc(Nc3nccc(-c4cc(N5CCOCC5)cc(S(C)(=O)=O)c4)n3)cc2)n1	41*	-1	0	0
SMILES	TEAD-YAP inh	MITF inh	GPR151 ag	FBW7 act
Cc1cncc2cccc(NC3CCN(C(=O)[C@H](C)O)CC3)c12	5	11	0	-1
Cc1cc(/C=C2/C(=N)N3C=CSC3=NC2=O)c(C)n1-c1ccccc1Cl	92*	4	1	0
Cc1cc(C)nc(Nc2ccc(C)c([N+](=O)[O-])c2)n1	-13	21	0	0
Cc1ccc(C)c(-n2c(C)cc(/C=C3/C(=N)N4C=CSC4=NC3=O)c2C)c1	18	17	1	0
CC(C)N(CCNc1nc(NC2CCC(O)CC2)nc2c1ncn2-c1ccsc1)C(C)C (stereo not drawn)	74*	0	-1	0
Cc1ccsc1/C=N\NC(=O)c1n[nH]c2c1CCCC2	82*	13	-9	0
Cn1c(=O)c2c(nc3n2CC=NN3)n(C)c1=O	7	-2	-1	0
CC(C)c1ccc(/C=N/Nc2ncnc3nc[nH]c23)cc1	52*	7	0	0
CCOc1ccc(/C(O)=C2\C(=O)C(=O)N(CCCN(C)C)C2c2ccccc2F)cc1C (stereo not drawn)	4	0	0	0
CCOC(=O)c1c(N)sc(C(=O)Nc2ccc(OC)cc2)c1C	42*	-2	-6	0
Cc1cnc(NCCN2CCOCC2)nc1NCc1cccc(C(F)(F)F)c1	32*	-6	1	0
COc1cccc(C2N(c3ccc(C)cc3)N=C(C(C)=O)N2c2cccc(C)c2)c1OCc1ccccc1 (stereo not drawn)	68*	3	2	0
COc1ccc(Oc2nc(C)cc(C)n2)cc1	-10	4	-2	1
OCCC1CCCCN1c1ccnc2c(-c3cccc(O)c3)cnn12 (stereo not drawn)	95*	4	-1	0
COC(=O)c1ccccc1NC(=O)c1c(C)c(-c2ccc(C)cc2)nc2ccccc12	-4	11	-1	1
CCN(CC)C(=O)C1CCCN(c2nc(N)c3ncn(-c4ccccc4)c3n2)C1 (stereo not drawn)	46*	-13	-2	0
Fc1ccccc1-c1cnn2c(NCc3ccccn3)ccnc12	-21	-1	0	2.2*
Cc1nc2sc3c(c2c(=O)n1Cc1ccc(C(C)(C)C)cc1)CCCC3	19	9	2	0
CCOC(=O)c1c(NC(=O)c2c(OC)cccc2OC)sc2c1CCCC2	-5	10	0	0
Cc1cc(OCC(=O)Nc2ccc(F)cc2)ccc1[N+](=O)[O-]	-12	1	-1	0
c1ccc(Nc2nc(-c3ccc(N4CCOCC4)nc3)nc3c2ncn3-c2ccsc2)cc1	10	15	-1	0
CC(C)CCNC(=O)c1c(O)c2cccc3c2n(c1=O)CCC3	-10	1	0	0
CN(C)c1ccc(-c2ccc3ccccc3n2)cc1	76*	5	-7	1
CC(=O)N(/N=C1\Sc2ccccc2C1=O)c1ccccc1[N+](=O)[O-]	59*	25	-1	0
CC(NC(=O)c1ccco1)c1nnc2n1CCN(Cc1cccc(C(F)(F)F)c1)CC2 (stereo not drawn)	1	-14	-1	0
CSc1ccc(/C=C(\C#N)c2nn(-c3ccccc3)c(N)c2C#N)cc1	8	-10	1	0
CCN1CCN(Cc2ccc3cccnc3c2O)CC1	29	94*	3	-1
CC1=CC(C)(C)N(S(=O)(=O)c2ccc(F)cc2)c2ccc(C)cc21	44*	11	-1	1
